Consider seven compounds from PubChem BioAssay (NCI).

Among the test systems are NCI-H23 lung; NCI-H226 lung; NCI-H322M lung; HOP-62 NSCLC; NCI-H460 lung; HOP-92 NSCLC; NCI-H522 lung; A549/ATCC NSCLC; 786-0 renal; COLO 205 colon; DU-145 prostate; K-562 leukemia; MALME-3M melanoma; MDA-MB-231 breast; RXF 393 renal; SF-268 CNS; SF-295 CNS; SF-539 CNS; UACC-257 melanoma; M14 melanoma.
Common to all, as to experiment: NCI-60 one-dose screen, 48 h (100 = growth as untreated, 0 = no growth, -100 = all killed)
Holding throughout (conditions): 10 µM unless noted

This is part of a sample that, as a whole, favours compounds with a hit. Of some 83,000 tested, about 20% had one in any assay.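 Method: cells in 96-well plates; compound added at one concentration; 48 h incubation; percent growth measured; values under 10 scored active.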 A number with no mark means an inactive call. Calls of active or inactive are those of the source.

As to `CCCCCCCCn1ccc2cc(NC(=O)Cn3cc(CN4CCN(CC)CC4)nn3)ccc21`, the growth in the experiment with NCI-H23 lung was 105%; in the experiment on NCI-H226 lung, 98.3%; in the experiment with NCI-H322M lung it was 78.3%; in the experiment on HOP-62 NSCLC, 89.8%; in the experiment with NCI-H460 lung, 13.8%; with HOP-92 NSCLC it was 54.7%. The growth was 86.9% with NCI-H522 lung; 64% with A549/ATCC NSCLC; 57.9% with 786-0 renal; -70.2% (active) with COLO 205 colon; 90.6% in the experiment on DU-145 prostate; 3.41% (active) with K-562 leukemia. For the same compound, the growth with MALME-3M melanoma is -11.1% (active); in the experiment on MDA-MB-231 breast, 45.8%; in the experiment with RXF 393 renal, 67.7%; in the experiment with SF-268 CNS, 76.7%; in the experiment on SF-295 CNS, 13.7%; in the experiment with SF-539 CNS, 82.7%. The growth in the experiment with UACC-257 melanoma was 79.4%; in the experiment on M14 melanoma, -64.3% (active).
Turning to `CC1(C)C2CC=C(/C=N/NC(=O)C3CCC(=O)N3)C1C2` (stereo not given), the growth was 97.7% in the experiment with NCI-H23 lung; 106% in the experiment with NCI-H226 lung; 107% in the experiment on NCI-H322M lung; 110% in the experiment with HOP-62 NSCLC; 102% in the experiment with NCI-H460 lung; 99.5% in the experiment on HOP-92 NSCLC. Also, the growth in the experiment on NCI-H522 lung was 99.9%; with A549/ATCC NSCLC it was 104%; in the experiment with 786-0 renal, 101%; in the experiment on COLO 205 colon, 114%; with DU-145 prostate, 113%; in the experiment with K-562 leukemia it was 99.4%. In addition, the growth with MALME-3M melanoma is 105%; in the experiment on MDA-MB-231 breast, 122%; with RXF 393 renal it was 121%; with SF-268 CNS, 101%; with SF-295 CNS it was 97.4%; in the experiment with SF-539 CNS, 100%. The figures for the growth in the experiment with UACC-257 melanoma and in the experiment on M14 melanoma were 102% and 107%, respectively.
As to `Cc1cc(F)ccc1S(=O)(=O)Nc1cc(-c2c(O)ccc3ccccc23)c(O)c2ccccc12`, the growth was 16.7% in the experiment with NCI-H23 lung; 47.3% in the experiment on NCI-H226 lung; 79% with NCI-H322M lung; 80.1% in the experiment on HOP-62 NSCLC; 16.3% in the experiment on NCI-H460 lung; 19.1% in the experiment with HOP-92 NSCLC. The growth in the experiment on NCI-H522 lung was -36.2% (active); with A549/ATCC NSCLC it was 20.4%; with 786-0 renal, 76.2%; in the experiment on COLO 205 colon it was 14.3%; with DU-145 prostate it was 41.7%; with K-562 leukemia, 14.8%. Also, the growth with MALME-3M melanoma is 15.3%; in the experiment with MDA-MB-231 breast, 22.7%; in the experiment on RXF 393 renal, 27.1%; with SF-268 CNS it was 34.9%; with SF-295 CNS, 41.8%; in the experiment with SF-539 CNS it was 6.5% (active). Further, the growth is 30.2% in the experiment with UACC-257 melanoma and 18.2% with M14 melanoma.
With `O=C(CCl)Nc1ccc2c(Nc3cc(O)ccc3Cl)ncnc2c1`, the growth with NCI-H23 lung was -74% (active); in the experiment with NCI-H226 lung it was -35% (active); in the experiment with NCI-H322M lung it was 5.63% (active); in the experiment on HOP-62 NSCLC it was -63.5% (active); with NCI-H460 lung it was -54.8% (active); in the experiment on HOP-92 NSCLC, -85% (active). Besides, the growth was -65.8% (active) in the experiment on NCI-H522 lung; -56.9% (active) in the experiment on A549/ATCC NSCLC; -89.8% (active) in the experiment with 786-0 renal; -51.9% (active) with COLO 205 colon; -89.1% (active) in the experiment on DU-145 prostate; -36% (active) with K-562 leukemia. Also, the growth in the experiment on MALME-3M melanoma is -86.4% (active); in the experiment with MDA-MB-231 breast, -84.5% (active); in the experiment on RXF 393 renal, -88.6% (active); in the experiment on SF-268 CNS, -56.1% (active); in the experiment with SF-295 CNS, -77.1% (active); with SF-539 CNS, -94% (active). Moreover, the growth in the experiment with UACC-257 melanoma is -11.5% (active); with M14 melanoma it was -77.1% (active).
As for `O=C1/C=C/[C@@H](O)[C@@H]2C[C@@H](O)C[C@H]2/C=C/CCC[C@H](CCOCc2ccccc2)O1`, the growth in the experiment on NCI-H23 lung was 7.5% (active); in the experiment on NCI-H226 lung, -32.3% (active); in the experiment with NCI-H322M lung, 31%; in the experiment with HOP-62 NSCLC, 30.9%; with NCI-H460 lung, 16.2%; with HOP-92 NSCLC, -16% (active). For the same compound, the growth with NCI-H522 lung is -38.8% (active); in the experiment on A549/ATCC NSCLC it was 14.5%; with 786-0 renal it was -51% (active); in the experiment on COLO 205 colon it was -74.5% (active); in the experiment with DU-145 prostate, 12.6%; in the experiment with K-562 leukemia, 10.2%. Besides, the growth in the experiment on MALME-3M melanoma was -24.6% (active); in the experiment on MDA-MB-231 breast, -71.5% (active); in the experiment with RXF 393 renal it was -2.06% (active); in the experiment on SF-268 CNS, 13.1%; in the experiment on SF-295 CNS, -18.3% (active); in the experiment on SF-539 CNS, 26.2%. Besides, the results for the growth in the experiment on UACC-257 melanoma and with M14 melanoma were 20.4% and 9.22% (active), respectively.
Turning to `O=C(Cn1nnc2ccccc21)Nc1ccc(-c2nc3ccccc3s2)cc1`, the growth is 80.7% with NCI-H23 lung; 67.5% in the experiment on NCI-H226 lung; 103% in the experiment on NCI-H322M lung; 101% in the experiment with HOP-62 NSCLC; 83% in the experiment on NCI-H460 lung; 73.1% with HOP-92 NSCLC. For the same compound, the growth was 79.3% with NCI-H522 lung; 93.6% in the experiment with A549/ATCC NSCLC; 95% in the experiment on 786-0 renal; 105% in the experiment with COLO 205 colon; 74% with DU-145 prostate; 55.2% with K-562 leukemia. The growth in the experiment with MALME-3M melanoma was 96.9%; in the experiment on MDA-MB-231 breast, 94.7%; in the experiment on RXF 393 renal it was 99.9%; in the experiment on SF-268 CNS, 92.4%; with SF-295 CNS, 84.7%; with SF-539 CNS it was 71.2%. In addition, the growth in the experiment with UACC-257 melanoma is 94.5%; with M14 melanoma it was 90.6%.
Regarding `CC(=O)N(Cc1ccccc1)c1nc2ccc(O)c(CN(C)C)c2s1`, the growth in the experiment on NCI-H23 lung was 96.7%; in the experiment with NCI-H226 lung, 90.5%; with NCI-H322M lung, 103%; in the experiment on HOP-62 NSCLC, 90.6%; in the experiment on NCI-H460 lung it was 100%; in the experiment on HOP-92 NSCLC it was 37.6%. Moreover, the growth in the experiment on NCI-H522 lung is 90.2%; with A549/ATCC NSCLC, 98.4%; with 786-0 renal, 97.6%; in the experiment on COLO 205 colon it was 116%; in the experiment with DU-145 prostate, 108%; with K-562 leukemia, 92.5%. The growth in the experiment with MALME-3M melanoma is 98.1%; in the experiment with MDA-MB-231 breast, 96%; in the experiment on RXF 393 renal, 98.2%; with SF-268 CNS, 94.6%; in the experiment on SF-295 CNS, 92.6%; in the experiment with SF-539 CNS, 97.2%. The growth is 102% in the experiment on UACC-257 melanoma and 104% in the experiment on M14 melanoma.
